Results published in PubChem BioAssay AID540359 (Broad Institute, 2011).
Potency and affinity values are given separately. Calls of active or inactive are those of the source. A call without a number means that no potency is given here. The rule behind the calls is not given here.

What follows are compounds tested against UDP-galactopyranose mutase (Mycobacterium tuberculosis (strain ATCC 25618 / H37Rv)) (UniProt P9WIQ1) (assay: UDP galactopyranose mutase inhibitors, Mycobacterium tuberculosis, cherry pick dose confirmation (AID 540359)). Conditions: purified UGM enzyme, plate reader activity; series mostly up to 50 µM.
Chain of UDP-galactopyranose mutase (Mycobacterium tuberculosis (strain ATCC 25618 / H37Rv)) (P9WIQ1 whole entry, looked up): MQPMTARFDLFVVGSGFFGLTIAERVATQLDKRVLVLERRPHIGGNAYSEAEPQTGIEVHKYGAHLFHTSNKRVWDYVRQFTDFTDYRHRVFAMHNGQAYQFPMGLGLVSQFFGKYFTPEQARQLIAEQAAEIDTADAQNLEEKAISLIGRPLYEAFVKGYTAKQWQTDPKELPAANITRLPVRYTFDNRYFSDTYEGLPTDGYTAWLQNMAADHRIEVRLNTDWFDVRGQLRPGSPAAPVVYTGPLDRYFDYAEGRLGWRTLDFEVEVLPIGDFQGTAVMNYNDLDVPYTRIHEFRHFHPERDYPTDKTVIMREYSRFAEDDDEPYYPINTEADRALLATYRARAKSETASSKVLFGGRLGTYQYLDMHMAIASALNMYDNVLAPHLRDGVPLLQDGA

Row | Compound | outcome
1 | COc1ccc(C(=O)NCC(=O)N2CCN(C(=O)c3ccco3)CC2)cc1[N+](=O)[O-] | inactive
2 | Cc1cc(C(=O)OCC(=O)Nc2c(Cl)cccc2Cl)c(C)o1 | inactive
3 | CCN(CC)C(=O)C1c2ccccc2Oc2ccccc21 | inactive
4 | O=C1C2C3C=CC(C3)C2C(=O)N1CCN1CCN(S(=O)(=O)c2ccc3ccccc3c2)CC1 (configuration not stated) | inactive
5 | Cc1ccccc1OCCn1cc(C(=S)N2CCCC2)c2ccccc21 | inactive
6 | CC(=O)N1CCN(S(=O)(=O)c2cccc(C(=O)NNC(=O)Cn3nc(C)cc3C)c2)CC1 | inactive
7 | O=S(=O)(c1ccccc1)N(CC1CO1)c1cc(Cl)ccc1Cl (configuration not stated) | inactive
8 | N#Cc1c(-c2ccccc2)ccnc1Oc1ccccc1 | inactive
9 | Cc1cc(C)c(S(=O)(=O)n2c([N+](=O)[O-])cnc2C)cc1C | inactive
10 | COc1ccc(N=Cc2c(O)n(-c3cccc(C)n3)c(=O)c3ccccc23)c(OC)c1 | inactive
11 | O=C(/C=C/c1ccc2c(c1)OCO2)c1c(O)n(CCc2ccccc2)c(=O)[nH]c1=O | inactive
12 | O=C(COC(=O)CN1C(=O)NC2(CCCC2)C1=O)NCc1ccc(Cl)cc1Cl | inactive
13 | CN(CC(=O)NC1CC1)S(=O)(=O)c1ccc(Br)cc1 | inactive
14 | Brc1ccc(/C=N/c2nc3ccccc3n2CCN2CCOCC2)cc1 | inactive
15 | O=C(COC(=O)COc1cccc(Br)c1)NCc1ccc2c(c1)OCO2 | inactive
16 | COc1ccc2[nH]c(C)c(CCN(Cc3cccs3)C(=S)Nc3ccccc3OC)c2c1 | inactive
17 | O=C(Cc1cccs1)Nc1cc(SCCO)cc([N+](=O)[O-])c1 | inactive
